In PubChem BioAssay (NCATS):
Results filed as inconclusive are left out. The source made the active and inactive calls. The call rests on the fitted dose curve.

Assay: Cell Viability - BJ (AID 421);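 further: cells exposed to compound for 40 hours at 37 °C before readout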
Details: BJ fibroblast viability, qHTS
Text: NIH Chemical Genomics Center [NCGC]
NIH Molecular Libraries Screening Centers Network [MLSCN]
National Institutes of Environmental Health Sciences [NIEHS]
National Toxicology Program [NTP]
We have developed a 1536-well cell-based assay for quantitative high throughput screening (qHTS) against a number of cell lines to determine in vitro cytotoxicity of small molecules. This particular assay uses the BJ cell line from ATCC which is derived from normal human foreskin fibroblasts.
NCGC Assay Protocol Summary:
The CellTiter-Glo luminescent cell viability assay (Promega) is a homogeneous method to measure the number of viable cells in culture. The end point readout of this assay is based on quantitation of intracellular ATP, an indicator of metabolic activity, using the luciferase reaction. Luciferase catalyzes the oxidation of beetle Luciferin to oxyluciferin and light in the presence of ATP. The luminescent signal is proportional to amount of ATP present.
Using the CellTiter-Glo luminescent cell viability assay, the amount of cellular ATP was measured in the BJ cell line with complete culture medium following compound treatment for 40 hours. The assay was performed in opaque white Kalypsys 1536-well plates. In the screen, tamoxifen and doxorubicin were used as positive controls. Library compounds were measured for their ability to cause acute toxicity in the cell line, as reflected by a decrease in intracellular ATP levels, in a concentration-dependent manner. Data were normalized to the controls for basal activity (DMSO only) and 100% inhibition (100 uM tamoxifen). AC50 values were determined from concentration-response data modeled with the standard Hill equation.
qHTS protocol fo CellTiter Glo BJ cellular assay
[Step] [Parameter] [Value] [Description]
1. Reagent; 5 uL; 1500 BJ cells/well
2. Time; 5 hr; 37 °C incubation
4. Controls; 23 nL; Tamoxifen 0.34 uM to 100 uM & Doxorubicin 0.02 nM to 100 uM
5. Time; 40 hr; 37 °C incubation
6. Reagent; 5 uL; CellTiter Glo reagent
7. Time; 20 min; Room Temperature
8. Detection; Luminescence; Viewlux plate reader
Keywords: cell viability, cytotoxicity, BJ cell line, luminescence, NTPHTS, NTPHTS_NCGC, NIEHS, EPA, DSSTox, MLSMR, MLSCN, NIH Roadmap, qHTS, NCGC
Potency means the concentration at half of the fitted maximal effect.

Row | SMILES | Potency
1 | CC1=C(/C=C/C(C)=C/C=C/C(C)=C/CO)C(C)(C)CCC1 | > 92 µM (inactive)
2 | CCOC(C)=O | > 92 µM (inactive)
3 | O=C(O)CCC(=O)C(=O)O | > 92 µM (inactive)
4 | CCOc1ccc2c(c1)C(C)=CC(C)(C)N2 | > 92 µM (inactive)
5 | CC(C)=O | > 92 µM (inactive)
6 | CCCCCCCC/C=C\CCCCCCCC(=O)O | > 92 µM (inactive)
7 | Nc1ccn([C@H]2CS[C@@H](CO)O2)c(=O)n1 | > 92 µM (inactive)
8 | CC1=C2[C@@H]([C@H](C)CC[C@H]2/C=C(\C)C(=O)O)[C@H](O)C1 | > 92 µM (inactive)
9 | O=CCCCC=O | > 92 µM (inactive)
10 | CCCCC/C=C\C/C=C\CCCCCCCC(=O)O | > 92 µM (inactive)
11 | O=S(=O)(O)O | > 92 µM (inactive)
12 | IC(I)I | > 92 µM (inactive)
13 | CC(O)CO (stereo not given) | > 92 µM (inactive)
14 | Cc1ccccc1 | > 92 µM (inactive)
15 | CCCCCCCC(=O)O | > 92 µM (inactive)
